“And” between values parts separate entries of the source, which are not always exact repeats. Equal entries are not always repeated. A number with no mark means an inactive call. Results filed as inconclusive are left out. The source made the active and inactive calls. Unless noted, calls come from the whole dose curve; as a rule, active = well fitted curve in the direction sought with a large enough effect; inconclusive = small, poorly fitted or top-dose-only effect, or another doubt; inactive = no such curve, though single readings can be large; an effect the other way counts as inactive or inconclusive.

Sequence of Alpha-galactosidase A (Homo sapiens) (P06280 whole entry, looked up): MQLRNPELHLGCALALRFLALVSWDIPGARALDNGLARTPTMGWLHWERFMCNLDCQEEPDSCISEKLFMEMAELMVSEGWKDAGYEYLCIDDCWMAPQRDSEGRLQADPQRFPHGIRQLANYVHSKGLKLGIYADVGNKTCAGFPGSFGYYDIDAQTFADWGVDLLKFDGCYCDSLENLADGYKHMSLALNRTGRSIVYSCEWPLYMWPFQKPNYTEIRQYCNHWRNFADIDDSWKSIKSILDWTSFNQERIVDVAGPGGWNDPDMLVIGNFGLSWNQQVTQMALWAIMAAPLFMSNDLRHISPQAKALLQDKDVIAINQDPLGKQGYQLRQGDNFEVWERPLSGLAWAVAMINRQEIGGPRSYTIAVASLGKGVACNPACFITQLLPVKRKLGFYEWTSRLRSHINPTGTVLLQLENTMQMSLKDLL

The first assay has as its target Alpha-galactosidase A (Homo sapiens) (UniProt P06280). The experiment in a line: Counterscreen for Glucocerebrosidase Inhibitors: qHTS Assay for Human alpha-Galactosidase at pH 4.5 (AID 992). Note: 0% is about no effect. The conditions noted are these: purified enzyme, fluorogenic substrate; series mostly up to 76.9 µM. Summed up: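 Each compound is preincubated briefly with 2 nM enzyme before substrate addition (80 uM); plates then sit 20 min at ambient temperature, are quenched with 1M NaOH/1M glycine, and read fluorometrically.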
On the technique in general: Counterscreens check selectivity or assay interference.
Take `CN(C)C(N)=NCCC[C@H](N)C(=O)O`: the call was inactive.

Consider `c1ccc(-c2ccccn2)nc1`, for which the call was inactive.

Turning to `Ic1ccc(N2CCN(Cc3c[nH]c4ncccc34)CC2)cc1`, the compound was called inactive.

As to `CCCn1c(=O)c2[nH]c(-c3ccc(OCC(=O)NCCN)cc3)nc2n(CCC)c1=O`, the call was inactive.

As to `CC1(C)CCC=[N+]1[O-]`, the compound was called inactive.

In the case of `COc1cccc(C(=O)NCCN2CCN(c3ccc(Cl)cc3)CC2)c1`, the compound was classed as inactive.

`NCCCCC(=O)O`: the call was inactive.

Regarding `N.N.O=C(O)C1(C(=O)O)CCC1.[Pt]`, the compound was called inactive.

Take `Clc1ccc(N2CCN(Cc3c[nH]c4ncccc34)CC2)cc1`: the outcome was inactive.

As to `N#C/C(=C\c1ccc(O)c(O)c1)C(=O)NCc1ccccc1`, the outcome was inactive.

For the compound `N=C(N)SCCc1ccc(CCSC(=N)N)cc1`, the outcome was inactive.

As for `CC(=O)SCC[N+](C)(C)C`, the result was inactive.

For `CNCC[C@H](Oc1ccc(C(F)(F)F)cc1)c1ccccc1`, the call was inactive.

Regarding `CCCCN1CCC(n2c(=O)[nH]c3ccccc32)CC1`, the result was inactive.

As to `O=C(Nc1ccccc1)c1cc([N+](=O)[O-])ccc1Cl`, the call was inactive.

As to `N#C/C(=C\c1ccc(O)c(O)c1)C(=O)NCCCc1ccccc1`, the result was inactive.

`NO`: the compound was classed as inactive.

For the compound `CN(C)c1nc(N)c(C(=O)N=C(N)N)nc1Cl`, the compound was called inactive.

Turning to `C[C@@H](NC(=O)/C(C#N)=C/c1ccc(O)c(O)c1)c1ccccc1`, the compound was called inactive.

The target in the next assay is alpha-glucosidase (Oryza sativa, rice) (UniProt Q653V4). The assay can be described thus: Counterscreen for Glucocerebrosidase Inhibitors: qHTS Assay for Rice alpha-Glucosidase at pH 5.0 (AID 997).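 Note: 0% = full activity with enzyme and -100% = basal without enzyme.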 Particulars: rice alpha-glucosidase enzyme activity; series mostly up to 76.9 µM. Summed up: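 Endpoint fluorogenic assay at pH 5.0: compounds (0.7 nM to 77 uM) titrated against 4 nM rice enzyme and 400 uM 4-MU-alpha-glucoside for 20 min at room temperature; NaOH/glycine stop, read ex 365/em 440 nm, Hill-fitted AC50.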
As to `CN(C)C(N)=NCCC[C@H](N)C(=O)O`, the compound was called inactive.

On to `c1ccc(-c2ccccn2)nc1`, for which the result was inactive.

With `Ic1ccc(N2CCN(Cc3c[nH]c4ncccc34)CC2)cc1`, the compound was called inactive.

For `CCCn1c(=O)c2[nH]c(-c3ccc(OCC(=O)NCCN)cc3)nc2n(CCC)c1=O`, the compound was called inactive.

Regarding `CC1(C)CCC=[N+]1[O-]`, the compound was classed as inactive.

As for `COc1cccc(C(=O)NCCN2CCN(c3ccc(Cl)cc3)CC2)c1`, the compound was classed as inactive.

In the case of `NCCCCC(=O)O`, the compound was called inactive.

As for `N.N.O=C(O)C1(C(=O)O)CCC1.[Pt]`, the call was inactive.

Turning to `Clc1ccc(N2CCN(Cc3c[nH]c4ncccc34)CC2)cc1`, the compound was classed as inactive.

For the compound `N#C/C(=C\c1ccc(O)c(O)c1)C(=O)NCc1ccccc1`, the result was inactive.

As for `N=C(N)SCCc1ccc(CCSC(=N)N)cc1`, the compound was classed as inactive.

As for `CC(=O)SCC[N+](C)(C)C`, the result was inactive.

As for `CNCC[C@H](Oc1ccc(C(F)(F)F)cc1)c1ccccc1`, the compound was called inactive.

For the compound `CCCCN1CCC(n2c(=O)[nH]c3ccccc32)CC1`, the compound was classed as inactive.

`O=C(Nc1ccccc1)c1cc([N+](=O)[O-])ccc1Cl`: the result was inactive.

In the case of `N#C/C(=C\c1ccc(O)c(O)c1)C(=O)NCCCc1ccccc1`, the call was inactive.

For `NO`, the result was inactive.

In the case of `CN(C)c1nc(N)c(C(=O)N=C(N)N)nc1Cl`, the outcome was inactive.

In the case of `C[C@@H](NC(=O)/C(C#N)=C/c1ccc(O)c(O)c1)c1ccccc1`, the compound was classed as inactive.

System in a further assay: not listed separately
The assay can be described thus: Validation of Assay for Modulators of Lamin A Splicing (AID 1459; active = well fitted curve in the direction sought with a large enough effect in the signal ratio; the % refers to the signal ratio;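 note: cells exposed to compound for two days before reading; 0% is about no effect; ratio rise marks activators and ratio drop marks inhibitors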). Particulars: Lamin A splicing dual RFP/GFP fluorescence reporter; series mostly up to 9.22 µM. Summed up:
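S3 HeLa cells stably expressing a lamin A-EGFP splicing minigene and DsRed2 were seeded at 600 cells/well in Opti-MEM with 2% FBS, pin-dosed, and incubated 48 hrs at 37 °C, 5% CO2. Laser-scanning cytometry (488 nm) gave GFP/RFP total intensity ratio.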
As for `CN1CCC[C@H]1c1cccnc1`, the compound was classed as inactive.

Take `CN(C)C(N)=NCCC[C@H](N)C(=O)O`: the call was inactive.

`c1ccc(-c2ccccn2)nc1`: the call was inactive.

Consider `Ic1ccc(N2CCN(Cc3c[nH]c4ncccc34)CC2)cc1`, for which the compound was classed as inactive.

On to `CCCn1c(=O)c2[nH]c(-c3ccc(OCC(=O)NCCN)cc3)nc2n(CCC)c1=O`, for which the compound was called inactive.

Regarding `CC1(C)CCC=[N+]1[O-]`, the compound was classed as inactive.

Consider `COc1cccc(C(=O)NCCN2CCN(c3ccc(Cl)cc3)CC2)c1`, for which the call was inactive.

As for `O=C(O)/C=C/C(O)c1ccc(Cl)cc1` (configuration not stated), the compound was called inactive.

With `NCCCCC(=O)O`, the call was inactive.

Regarding `N.N.O=C(O)C1(C(=O)O)CCC1.[Pt]`, the compound was classed as inactive.

Regarding `Clc1ccc(N2CCN(Cc3c[nH]c4ncccc34)CC2)cc1`, the result was inactive.

Take `N#C/C(=C\c1ccc(O)c(O)c1)C(=O)NCc1ccccc1`: the compound was called inactive.

Take `N=C(N)SCCc1ccc(CCSC(=N)N)cc1`: the compound was classed as inactive.

`CC(=O)SCC[N+](C)(C)C`: the compound was called inactive.

Turning to `CNCC[C@H](Oc1ccc(C(F)(F)F)cc1)c1ccccc1`, the result was inactive.

With `CCCCN1CCC(n2c(=O)[nH]c3ccccc32)CC1`, the compound was classed as inactive.

As to `O=C(Nc1ccccc1)c1cc([N+](=O)[O-])ccc1Cl`, the compound was called inactive.

`COc1cccc(OC)c1OCCNCC1COc2ccccc2O1` (configuration not stated): the compound was called inactive.

In the case of `CN(C)CCC(c1ccc(Cl)cc1)c1ccccn1` (configuration not stated), the outcome was inactive.

With `N#C/C(=C\c1ccc(O)c(O)c1)C(=O)NCCCc1ccccc1`, the call was inactive.

For the compound `CN1CCc2cc(O)c(O)cc2C(c2ccccc2)C1` (configuration not stated), the call was inactive.

For the compound `NO`, the compound was called inactive.

Take `C=CC(N)CCC(=O)O` (configuration not stated): the call was inactive.

For the compound `Oc1ccc(C2CNCc3sccc32)cc1O` (configuration not stated), the compound was called inactive.

On to `CC(C)(C)NCC(O)COc1nsnc1N1CCOCC1` (configuration not stated), for which the result was inactive.

`CN(C)c1nc(N)c(C(=O)N=C(N)N)nc1Cl`: the compound was classed as inactive.

Regarding `OCC1O[C@H](O)C(Cl)C(O)C1O` (some centres not stated), the compound was called inactive.

As to `CN1[C@@H](CC(=O)c2ccccc2)CCC[C@H]1C[C@H](O)c1ccccc1`, the compound was classed as inactive.

With `C[C@@H](NC(=O)/C(C#N)=C/c1ccc(O)c(O)c1)c1ccccc1`, the compound was classed as inactive.

System in the next assay: not listed separately
The assay can be described thus: qHTS Assay for Lipid Storage Modulators (AID 1519; calls by dose curve; note: % is set by controls: 0 for no effect and ±100 for the full control effect). The conditions noted are these: Drosophila S3 cells, BODIPY lipid droplet/cell ratio, laser cytometry; at 57.5 µM (top of the series); cells loaded with oleic acid. The gist of the method: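 Cells seeded at 5,000 per well were treated with compounds over a concentration series and loaded with oleic acid (400 uM, as added). Lipid droplet fluorescence (488 nm excitation, 500-530 nm channel) was read by laser-scanning cytometry and normalized to 20 uM Triacsin C.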
(In general: qHTS replaces the single test concentration by a dilution series.)
Consider `CN1CCC[C@H]1c1cccnc1`, for which the activity change, negative = inhibition is 2.76% and 1.23%.

Consider `Ic1ccc(N2CCN(Cc3c[nH]c4ncccc34)CC2)cc1`, for which the activity change, negative = inhibition is 0.316%.

For `CC1(C)CCC=[N+]1[O-]`, the activity change, negative = inhibition was 0.483%.

On to `COc1cccc(C(=O)NCCN2CCN(c3ccc(Cl)cc3)CC2)c1`, for which the activity change, negative = inhibition was -1.54%.

Turning to `NCCCCC(=O)O`, the activity change, negative = inhibition was 7.28% and -0.299%.

Turning to `N.N.O=C(O)C1(C(=O)O)CCC1.[Pt]`, the activity change, negative = inhibition is 7.88% and 0.357%.

Turning to `N=C(N)N`, the activity change, negative = inhibition is 4.02%.

In the case of `O=C(/C=C/c1ccc(O)cc1)c1ccc(O)cc1O`, the activity change, negative = inhibition was 6.63% and 0.947%.

Regarding `COc1cccc(OC)c1OCCNCC1COc2ccccc2O1` (configuration not stated), the activity change, negative = inhibition is 3.94% and -4.43%.

As to `Nc1ccc(C(=O)O)c(O)c1`, the activity change, negative = inhibition was -7.1%.

Turning to `O=C(O)CNC(=O)C(CS)Cc1ccccc1` (configuration not stated), the activity change, negative = inhibition is 0.149%.

Regarding `CN(C)CCC(c1ccc(Cl)cc1)c1ccccn1` (configuration not stated), the activity change, negative = inhibition is 1.75%.

Take `CN1CCc2cc(O)c(O)cc2C(c2ccccc2)C1` (configuration not stated): the activity change, negative = inhibition was -0.441%.

Turning to `C=CC(N)CCC(=O)O` (configuration not stated), the activity change, negative = inhibition was 4.04%.

On to `Oc1ccc(C2CNCc3sccc32)cc1O` (configuration not stated), for which the activity change, negative = inhibition was -2.2%.

Regarding `CCCCCCCCCCCCCCCCCC(=O)NCC(COP(=O)([O-])OCC[N+](C)(C)C)OCC` (configuration not stated), the activity change, negative = inhibition was -1.69%.

On to `CN(C)c1nc(N)c(C(=O)N=C(N)N)nc1Cl`, for which the activity change, negative = inhibition is 1.32%.

Turning to `OCC1O[C@H](O)C(Cl)C(O)C1O` (some centres not stated), the activity change, negative = inhibition is 0.529%.

Consider `CN1[C@@H](CC(=O)c2ccccc2)CCC[C@H]1C[C@H](O)c1ccccc1`, for which the activity change, negative = inhibition was -1.25%.

In the case of `Cc1ccc(C(=O)O[C@H](C(=O)O)[C@@H](OC(=O)c2ccc(C)cc2)C(=O)O)cc1` (tested in a mixture with another compound), the activity change, negative = inhibition was -0.359%.
